Test results as given in PubChem BioAssay.
A number with no mark means an inactive call.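 How the source made its calls: active means at least 20% inhibition of 6-phosphogluconate dehydrogenase activity; inactive means the rest.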

These compounds were tested against 6-phosphogluconate dehydrogenase, decarboxylating (Homo sapiens) (UniProt P52209) (assay: 6PGD enzyme inhibitors, primary screen, biochemical, human, recombinant enzyme, NADPH absorbance (AID 1159550)). Settings: recombinant 6PGD, NADPH absorbance 341 nm; at 10 µM; hits give high values.
6-phosphogluconate dehydrogenase, decarboxylating (Homo sapiens), sequence (P52209 whole entry, looked up): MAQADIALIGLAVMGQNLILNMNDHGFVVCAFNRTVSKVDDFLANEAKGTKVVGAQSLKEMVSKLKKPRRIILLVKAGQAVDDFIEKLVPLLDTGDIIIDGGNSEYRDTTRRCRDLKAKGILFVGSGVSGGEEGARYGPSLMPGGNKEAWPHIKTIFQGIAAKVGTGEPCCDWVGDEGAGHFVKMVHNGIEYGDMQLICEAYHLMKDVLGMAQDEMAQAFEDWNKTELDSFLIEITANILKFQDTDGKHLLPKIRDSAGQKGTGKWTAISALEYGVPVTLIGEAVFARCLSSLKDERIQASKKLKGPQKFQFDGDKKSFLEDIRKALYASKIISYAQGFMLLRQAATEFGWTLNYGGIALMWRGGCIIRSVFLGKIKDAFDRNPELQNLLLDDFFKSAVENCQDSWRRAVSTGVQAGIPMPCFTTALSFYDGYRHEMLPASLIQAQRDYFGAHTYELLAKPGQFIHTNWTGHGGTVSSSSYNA

Q: O=C(O)C=CC=Cc1ccccc1 was tested. Which inhibition did it give?
A: 8.52%

Q: How did the inhibition turn out when COC(=O)[C@]1(C)CC[C@]2(C)CC[C@]3(C)C4=CCc5c(cc(OC(C)=O)c(OC(C)=O)c5C)[C@]4(C)CC[C@@]3(C)[C@@H]2C1 was run?
A: 10.1%

Q: With COc1ccc2c(c1)OC/C(=C/c1ccc(O)c(O)c1)C2=O as the compound, how does the inhibition read?
A: 2.37%

Q: With COc1cc(O)c(C(=O)/C=C/c2ccccc2)c(OC)c1 as the compound, how does the inhibition read?
A: -2.81%

Q: For CC(C)=CCC[C@](C)(O)C1CC=C(C)CC1 (stereo not given in full), which inhibition is on record?
A: 1.33%

Q: COc1c(C(=O)O)ccc2c1CCC(C)(C)O2 was tested. Which inhibition did it give?
A: 17.1%

Q: With CCCCCCCCCCCCC(C(=O)O)C(C)C(=O)O (stereo not given) as the compound, how does the inhibition read?
A: -10.3%

Q: How did the inhibition turn out when CC[C@H]1OC(=O)[C@H](C)[C@@H](O[C@H]2C[C@@](C)(OC)[C@@H](O)[C@H](C)O2)[C@H](C)[C@@H](O[C@@H]2O[C@H](C)C[C@H](N(C)C)[C@H]2O)[C@](C)(O)C[C@@H](C)[C@@H]2NC(COCCOC)O[C@H]([C@H]2C)[C@]1(C)O (stereo not given in full) was run?
A: 5.47%

Q: With COc1ccc(-c2coc3cc(O)c(OC)cc3c2=O)cc1 as the compound, how does the inhibition read?
A: 10.5%

Q: With CC(=O)O[C@@H]1CC2C(C)(C)CCC(=O)[C@]2(C)C2CC[C@@]3(C)[C@H](c4ccoc4)OC(=O)C4OC43[C@@]21C (stereo not given in full) as the compound, how does the inhibition read?
A: -0.737%
